Experiment in all cases: NCI-60 one-dose screen, 48 h (100 = growth as untreated, 0 = no growth, -100 = all killed)
Conditions in all cases: 10 µM

Experiment [1] has as its system EKVX NSCLC.
Experiment [2] relates to SN12C renal.
In experiment [3] the test system is UO-31 renal.
Experiment [4] relates to TK-10 renal.
In experiment [5] the test system is ACHN renal.
For experiment [6], the system named is A498 renal.
In experiment [7] the test system is MOLT-4 leukemia.
Experiment [8] concerns CAKI-1 renal.
The subject of experiment [9] is CCRF-CEM leukemia.
Experiment [10] deals with SR leukemia.

Compounds without any hit were thinned out: in the full panel of roughly 83,000, 20% have a hit.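 Plates (96-well) were seeded with cells, treated with compound at one concentration, and incubated for 48 hours before percent growth was determined.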 Unmarked numbers belong to inactive results. Calls of active or inactive are those of the source. How the source made its calls: active means growth percent below 10; inactive means the rest.

For the compound `O=C1N=NC2=C1c1c3ccccc3c(O)n1CC2`, the growth in experiment [1] is 96.1%; in experiment [2], 105%; in [3], 90%; in experiment [4], 104%; in [5], 99.9%; in experiment [6], 94.9%. Moreover, in [7], the growth is 104%.

Take `O=C(/C(=C/c1ccccc1)CN1CCCCC1)c1ccccc1`: the growth in experiment [1] was 6.23% (active); in [2], -47.5% (active); in experiment [3], -93.8% (active); in experiment [4], -41.3% (active); in [8], -3.31% (active); in experiment [6], -77.1% (active). Moreover, the growth in experiment [9] was 7.4% (active); in [7], 3.27% (active); in [10], -12.4% (active).

With `CCCCC(CCCCCC(CCCC)NCc1ccc2c(c1)OCO2)NCc1ccc2c(c1)OCO2` (stereo unspecified), the growth is -75.2% (active) in [1]; -92.6% (active) in experiment [2]; -100% (active) in experiment [3]; -88% (active) in experiment [4]; -87.9% (active) in experiment [8]; -32.8% (active) in [9]. Besides, the growth was -66.7% (active) in experiment [7] and -64.8% (active) in experiment [10].

For `Cc1ccc(NC(=O)Nc2c(Cl)cccc2Cl)cn1`, the growth in [1] was 58.8%; in experiment [2], 105%; in experiment [3], 72.1%; in experiment [4], 128%; in experiment [5], 95.5%; in experiment [6] it was 106%. Moreover, the growth in experiment [7] was 86.9%.

For the compound `COc1cc(/C(=C2/O[C@@H]([C@H]3COC(C)(C)O3)[C@H]3OC(C)(C)O[C@@H]23)c2ccc3ccccc3c2)cc(OC)c1OC`, the growth in experiment [1] is 53.7%; in experiment [2], 24.8%; in [3] it was 46.8%; in experiment [4], 22.7%; in experiment [8], 38.7%; in experiment [9], 82.2%. In addition, the growth in [7] was 62.4%; in experiment [10], 51.4%.

Take `Clc1cc2c(c(CSc3nc4ccccc4n4cccc34)c1)OCOC2`: the growth in [1] was 70.6%; in experiment [2], 81.5%; in experiment [3], 74%; in experiment [4] it was 79.4%; in experiment [5], 87.9%; in experiment [6] it was 102%. Moreover, the growth in [7] is 94.8%; in experiment [10] it was 29.2%.

In the case of `COc1ccccc1/C=C/C(=O)c1ccccc1`, the growth was 98.6% in experiment [1]; 91.6% in [2]; 60.1% in [3]; 104% in [4]; 84.2% in experiment [5]; 108% in experiment [6]. Moreover, the growth in experiment [7] was 46%.

Consider `CCOCCOCCOCCOCCOCCOCCOCCOCCOCCO` (tested in a mixture with another compound), for which the growth in [1] is 12.7%; in experiment [2] it was 10.5%; in [3], 19.1%; in experiment [4], 0.0792% (active); in experiment [8], 13.1%; in experiment [6], 32.8%. For the same compound, the growth is -49.5% (active) in [7] and -52.4% (active) in [10].

On to `O=C(O)C(SC(C(=O)O)c1ccccc1)c1ccccc1` (stereo unspecified), for which the growth was 104% in [1]; 99.9% in [2]; 87.6% in experiment [3]; 106% in experiment [4]; 91.8% in [8]; 107% in experiment [6]. Further, the growth in [9] was 97.8%; in experiment [7], 103%; in [10], 101%.

For `CC(=O)[C@H]1CC[C@H]2[C@@H]3CCC4=CC(=O)C=C[C@]4(C)[C@H]3CC[C@]12C`, the growth in experiment [1] was 60.1%; in experiment [2] it was 95.9%; in [3], 88.5%; in experiment [4], 106%; in experiment [8] it was 87.8%; in experiment [6], 60.4%. Moreover, the growth in experiment [9] is 87.2%; in [7] it was 87.1%; in experiment [10], 84.4%.

With `CN1CCCNc2c(c(=O)c2=O)NCCCN(C)CCCNc2c(c(=O)c2=O)NCCCN(C)CCCNc2c(c(=O)c2=O)NCCCN(C)CCCNc2c(c(=O)c2=O)NCCCN(C)CCCNc2c(c(=O)c2=O)NCCCN(C)CCCNc2c(c(=O)c2=O)NCCCN(C)CCCNc2c(c(=O)c2=O)NCCC1`, the growth in experiment [1] is 61.7%; in experiment [2], 33.3%; in experiment [3], 17.2%; in experiment [4], 27.1%; in [8], 54.1%; in [6] it was 72.5%.

Regarding `OCC1OC(n2cnc3c(N/N=C\c4ccccn4)ncnc32)C(O)C1O` (stereo unspecified), the growth in experiment [1] was 7.34% (active); in [2] it was 18.9%; in experiment [3] it was -23.5% (active); in [4], 42.1%; in experiment [5] it was 11.8%; in [9], 16.8%. In addition, the growth in experiment [7] is 21%; in experiment [10], 20.3%.

Take `COc1cc(OC)cc(-c2cncn2-c2ccc(-c3nc4cc(OC)cc(OC)c4s3)cc2)c1`: the growth is 51.3% in [1]; 80.4% in experiment [2]; 49.5% in experiment [3]; 67.4% in [5]; 29% in experiment [8]; 21.6% in [9]. Moreover, the growth in experiment [7] is 44.3%; in [10], 35.5%.

In the case of `O=C(N/N=C/c1ccccc1)C(Oc1ccccc1)c1ccccc1` (stereo unspecified), the growth in [1] is 80.8%; in experiment [2] it was 96.5%; in experiment [3], 76%; in experiment [4], 106%; in experiment [8], 85.6%; in experiment [7] it was 101%. Besides, the growth in [10] was 91.8%.

Consider `CCCCC/C=C/C(=O)CCc1ccc(O)c(OC)c1`, for which the growth in [1] is 91.2%; in experiment [2], 81.3%; in [3], 37%; in experiment [4] it was 110%; in experiment [5] it was 103%; in experiment [9], 27.6%. Besides, the growth in experiment [7] is 96.7%; in [10], 53.4%.

With `COc1ccc2nc3ccccc3c(NCCNCC(C)O)c2c1` (stereo unspecified), the growth in experiment [1] is 7.84% (active); in [2] it was -4.73% (active); in [3] it was 17.9%; in [4], 8.4% (active); in experiment [8], 42.5%; in [6], -48.5% (active). Besides, the growth in experiment [9] was 5.94% (active); in experiment [7], 6.77% (active); in experiment [10], 4.1% (active).

The values are drawn from PubChem BioAssay (NCI).
